The text below walks through data of PubChem BioAssay AID1117284 (Broad Institute, 2014).

Entries with a potency or affinity are not part of this list. The source made the active and inactive calls.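 Rule for the calls: active = viability signal drop whose fitted half-maximal concentration is at most twice the top valid dose; inconclusive = flat partial drop or unreliable curve fit; inactive = the rest.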

The test can be described thus: A549 cell cytotoxicity, dose response, CellTiter-Glo luminescence, dry powder, set 17 (AID 1117284). The conditions noted are these: A549 viability, CellTiter-Glo ATP luminescence, 72 h; series mostly up to 26 µM. For orientation: ATP-based viability assays read luminescence as a measure of living cells.
For `C[C@H]1CN([C@@H](C)CO)S(=O)(=O)c2ccc(Br)cc2O[C@H]1CN(C)Cc1ccc(-c2ccccc2)cc1`, the outcome was inactive. With `C[C@@H](O)C#Cc1ccc2c(c1)O[C@@H](CN(C)Cc1cccnc1)[C@@H](C)CN([C@@H](C)CO)S2(=O)=O`, the result was inactive. With `C[C@@H](O)C#Cc1ccc2c(c1)O[C@@H](CN(C)C(=O)c1ccc(-c3ccccc3)cc1)[C@@H](C)CN([C@@H](C)CO)S2(=O)=O` the entry was “inactive”; with `C[C@@H](O)C#Cc1ccc2c(c1)O[C@@H](CN(C)S(=O)(=O)c1ccc(-c3ccccc3)cc1)[C@@H](C)CN([C@@H](C)CO)S2(=O)=O`, “inactive”.

Turning to `C[C@@H](O)C#Cc1ccc2c(c1)O[C@@H](CN(C)Cc1ccncc1)[C@@H](C)CN([C@@H](C)CO)S2(=O)=O`, the result was inactive. With `CNC[C@@H]1Oc2cc(Br)ccc2S(=O)(=O)N([C@@H](C)CO)C[C@@H]1C` the entry was “inactive”; with `C[C@H](CO)N1C[C@H](C)[C@H](CN(C)Cc2ccc(-c3ccccc3)cc2)Oc2cc(C#C[C@@H](C)O)ccc2S1(=O)=O`, “inactive”. With `CO[C@H]1CN(C)C(=O)c2ccc(NC(=O)c3ccc(F)cc3)cc2OC[C@H](C)N(C(=O)c2ccc(F)cc2)C[C@@H]1C` the entry was “inactive”.
